Data taken from the supplement of paper PMC10933113.
± gives the uncertainty stated by the source.

Columns and labels:
[1] = tested on: KeratinoSens (HaCaT ARE-luciferase) cells; experiment: Nrf2/ARE luciferase activation call in qHTS KeratinoSens assay (1 = active, 0 = inactive)
[2] = tested on: THP-1; experiment: CD54 surface expression induction over DMSO control (% over DMSO); higher = stronger dendritic cell activation; conditions: exposure time: 24 h
Protocol: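 hCLAT-like CD54 and CD86 surface expression on THP1 cells after 24 h exposure at a single concentration (highest non-cytotoxic concentration, or 100-200 µM if not cytotoxic). Flow cytometry (iQue) was run on 5,000 live cells.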

Compound	Nrf2/ARE luciferase activation call [1]	CD54 surface expression induction [2]
CCOC(=O)Nc1ccc(NCc2ccc(F)cc2)nc1N.O=C(O)/C=C\C(=O)O	not active ARE inducer (skin sensitizer alert) (inactive)	
COCCc1ccc(OCC(O)CNC(C)C)cc1.COCCc1ccc(OCC(O)CNC(C)C)cc1.O=C(O)[C@H](O)[C@@H](O)C(=O)O (stereo not given)	not active ARE inducer (skin sensitizer alert) (inactive)	
CCCCCCCCn1cc[n+](C)c1.O=S(=O)([O-])C(F)(F)F	not active ARE inducer (skin sensitizer alert) (inactive)	
CCCC[n+]1cccc(C)c1.O=S(=O)([O-])C(F)(F)F	not active ARE inducer (skin sensitizer alert) (inactive)	
CCCCn1cc[n+](C)c1C.O=S(=O)([O-])C(F)(F)F	not active ARE inducer (skin sensitizer alert) (inactive)	
CNC[C@H](O)c1ccc(O)c(O)c1.O=C(O)[C@H](O)[C@@H](O)C(=O)O	not active ARE inducer (skin sensitizer alert) (inactive)	
O=C(O)/C=C/C(=O)O.O=C1c2ccccc2C(=O)N1CCc1noc(-c2ccc(CN3CCCCCC3)s2)n1	not active ARE inducer (skin sensitizer alert) (inactive)	
CN(C)CCOc1ccccc1Cc1ccccc1.O=C(O)CC(O)(CC(=O)O)C(=O)O	not active ARE inducer (skin sensitizer alert) (inactive)	
Cc1cc(C2(c3cc(C)c(O)cc3C)OS(=O)(=O)c3ccccc32)c(C)cc1O [p-Xylenol blue] (200 µM)		8.91 ± 6.7
COc1ccc(-c2cc(=S)ss2)cc1 [Anethole trithione] (100 µM)		-12.4 ± 13
